# Data: ChEMBL document CHEMBL3433997, “St. Jude Leishmania screening dataset” (2016)
# Biological target: Glucose transporter (Leishmania mexicana) (UniProt O61059)
# Experiment: ST_JUDE_LEISH: Cytotoxicity at 2uM final concentration against transgenic Leishmania Mexicana promastigotes LmGT2 that are glucose transport deficient and complemented with the L. Mexicana glucose transporter 2. Activity is measured by DNA content using SYBR green in vitro
# Assay type: functional
row,Compound,inhibition
1,CCOc1cc(C)ccc1C1CCN(CCCCNC(=O)c2ccc(NC(=O)c3cc(Cl)cc(Cl)c3)cc2)CC1,1.02%
2,CCOc1ccc2[nH]c(C)cc(=NN=Cc3ccccc3F)c2c1,3.86%
3,Cc1cc(=O)c(-c2ccc(Oc3cccc(Cl)c3)cc2)c(C)[nH]1,2.24%
4,N#Cc1ccc2c(c1)CCN(CCC1CCC(NC(=O)/C=C/c3ccc4[nH]ccc4c3)CC1)CC2 (stereo not given),0.13%
5,CN1CCC(N(Cc2ccc(-c3cnc(NCc4ccccc4)nc3)cc2)S(=O)(=O)c2ccccc2)CC1,3.05%
6,Fc1ccc2[nH]c3c(NCCN4CCCCC4)ncnc3c2c1,-1.11%
7,CCN(CCCN1CCCC1)c1cc(C)nc(Nc2ccc(Cl)cc2)n1,-0.13%
8,O=C(/C=C/c1ccc(Cl)c(Cl)c1)NCCCCCN1CCC(NC(=O)Nc2ccc(Cl)cc2F)CC1,2.48%
9,FC(F)(F)c1ccc2[nH]c(-c3cccc(-c4cccc(CNCCc5ccncc5)c4)c3)nc2c1,5.06%
10,COc1ccc(CN2CCCC(C(=O)c3ccc(C(F)(F)F)cc3)C2)c(O)c1 (stereo not given),3.56%
11,Cc1cnc2ccc(NS(=O)(=O)c3sc4ccc(Cl)cc4c3C)cc2c1N1CCNCC1,-0.02%
12,COC(=O)c1cccc(CNCc2ccc(-c3ccc(-c4nc5ccccc5[nH]4)s3)cc2)c1,9.28%
13,COc1cccc(C(=O)Nc2sc3c(c2C(N)=O)CCCC3)c1OC,12.7%
14,Cc1ccc(Cn2cnc3cc(C(=O)Nc4ccc(-c5ccc(CN(C)C)cc5)cc4)ccc3c2=O)o1,3.84%
15,COCCn1c(C)nc2ccccc2c1=O,-0.79%
16,CN(C)CCOc1cc(NC(=O)c2ccc(-c3ccc(Cl)cc3Cl)cc2)ccc1-c1ccccc1,-0.43%
17,COc1ccc2ncc(Cl)c(CCN3CC[C@@H](CNCc4cc5c(cn4)OCS5)C3)c2n1,12.2%
18,COc1c(C=NNc2nc(=Nc3ccccc3)[nH]c(=Nc3ccccc3)[nH]2)ccc(Br)c1O,9.27%
19,COc1ccc2c(c1)CCCC2NCCCCNC(=O)c1ccc(NC(=O)c2ccc(Cl)cc2)cc1 (stereo not given),0.82%
20,Cc1nc(C)n(CC(=O)Nc2cccc(-c3cccc(-c4nc5cc(C(F)(F)F)ccc5[nH]4)c3)c2)n1,7.09%
21,CC(C)(CN)c1nc(-c2ccc(Br)c(O)c2)c(-c2ccncc2)[nH]1,2.58%
22,Cc1ccc(C2=NNC3(S2)C(=O)N(C)c2ccccc23)cc1 (stereo not given),9.09%
23,Cc1cc(=NN=Cc2cccc(F)c2)c2ccc(F)cc2[nH]1,7.27%
24,COc1cc(NC(=O)Nc2cccc3ccccc23)c(OC)cc1Cl,3.81%
25,COc1ccc(-c2ccc(CNCc3ccc(F)cc3)cc2)cc1S(=O)(=O)NCCN1CCCC1,3.23%
